Sampled rows, rich in hits. Any-hit rate of the full collection: about 4.6%.
tim10-1 inh: inhibits growth of tim10-1 mutant yeast; 330,000 tested, 2.2% active; inhibition, % at 20 µM; S. cerevisiae tim10-1 ts strain growth, BacTiter-Glo, 24 h; AID 463190;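 active means inhibition of at least 40%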;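 further: mutant grown at 25 °C; 0% = DMSO wells with yeast and 100% = wells holding no yeast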
SKKanGAS inh: blocks kanamycin growth of S. pyogenes SKKanGAS strain; BacTiter-Glo, 6 h; 300,000 tested, 1.3% active; inhibition, % at 7.5 µM;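 active means mean replicate score, as percent of positive control median, at least 50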;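 further: strain carries kanamycin resistance gene driven by streptokinase promoter and grows in 40 µg/ml kanamycin; loss of luminescence reflects streptokinase promoter inhibition or plain growth inhibition; 0% = median of DMSO wells and 100% = positive control at its reference dose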
TIM10 inh: TIM10 yeast growth inhibition | S. cerevisiae TIM10 strain growth, BacTiter-Glo luminescence, 24 h | inhibition, % at 10 µM | 330,000 tested, 1.4% active;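 active means inhibition of 40% or more at the single tested concentration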;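 further: wild-type TIM10 isogenic control strain grown at permissive 25 °C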
V-ATPase pHluor: yeast V-ATPase proton transport regulation by pHLuorin. S. cerevisiae, pHLuorin cytosolic pH fluorescence. AID 504577. response, % at 10 µM. 350,000 tested, 0.37% active; in the data active means response mostly above about 7.3%, no sharp cut-off; inactive means mostly below about 5.4%; further: actives read high
tim23-1 inh: growth inhibitors of tim23-1 mutant yeast; S. cerevisiae tim23-1 growth, BacTiter-Glo luminescence, 24 h; inhibition, % at 20 µM; 330,000 tested, 1.3% active; AID 463212;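 active means growth inhibition of the mutant yeast at or above 50%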;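 further: temperature-sensitive mutant grown at 25 °C; plate controls were DMSO-treated mutant yeast for no effect and medium wells lacking yeast for full effect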
PfHsp90 yeast 2: reduces growth (ATP signal) of yeast expressing P. falciparum Hsp90; 310,000 tested, 0.32% active; AID 504621; S. cerevisiae expressing PfHsp90, BacTiter-Glo ATP, 48 h; yeast lacking PDR1 and PDR3 efflux regulators; inhibition, % at 9.4 µM;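 active means every replicate shows inhibition above about 80%, whatever the replicate mean, limit read from the data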;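 further: 0% = DMSO neutral controls and 100% = 20 µM radicicol positive controls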
tim10-1 confirm: tim10-1 yeast growth inhibition, confirmed. shares compounds with tim10-1 inh. S. cerevisiae tim10-1 ts strain growth, BacTiter-Glo, 24 h. inhibition, % at 20 µM. 7,400 tested, 56% active. AID 463213;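 active means inhibition of yeast growth at or above a set limit in either of two repeat tests at 20 µM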;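 further: tim10-1 mutant grown at permissive 25 °C to find synthetic lethal compounds; 0% = DMSO yeast wells and 100% = medium wells without yeast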
TIM10 conf: confirmation of TIM10 yeast growth inhibitors; 4,600 tested, 63% active; inhibition, % at 10 µM; S. cerevisiae tim10 strain growth, BacTiter-Glo luminescence, 24 h; AID 463215; shares compounds with TIM10 inh;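 active means inhibition of yeast growth at or above a set limit in either of two replicates at 10 µM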;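 further: this counterscreen used the strain with wild-type TIM10; 0% = yeast with DMSO and 100% = medium wells lacking yeast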
tim23-1 confirm: tim23-1 yeast growth inhibition, confirmed | shares compounds with tim23-1 inh | S. cerevisiae tim23-1 growth, BacTiter-Glo luminescence, 24 h | inhibition, % at 20 µM | 4,400 tested, 83% active | AID 463218;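 active means inhibition above about 39% in either of two replicate wells at 20 µM, limit read from the data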;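 further: temperature-sensitive tim23-1 mutant grown at 25 °C; 0% = DMSO wells with yeast and 100% = medium wells without yeast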
Active calls of the source: *; ? = inconclusive; . = no result shown.

SMILES	tim10-1 inh	SKKanGAS inh	TIM10 inh	V-ATPase pHluor	tim23-1 inh	PfHsp90 yeast 2	tim10-1 confirm	TIM10 conf	tim23-1 confirm
c1ccc(-c2nc3nonc3nc2-c2ccccc2)cc1	79.7*	3.3	63.9*	7.4	61.4*	-64.6	72.5*	56.6*	84.5*
Oc1ccc2ccccc2c1CNc1ccc(Br)cn1	45.6*	8.3	37.4	-0.6	61.1*	2.1	62.6*	.	67.7*
O=C(COC(=O)c1ccc2c(c1[N+](=O)[O-])C(=O)c1ccccc1C2=O)NC1CC1	79.7*	.	60.1*	-4.8	75.9*	-42.7	63.8*	45.7*	73.2*
Cc1ccc(O)c(N=Cc2cc(Cc3ccccc3)cc([N+](=O)[O-])c2O)c1	52.1*	4.5	36.5	-1.0	51.4*	100.9*	29.3	.	61.1*
COc1ccc(N2C(=O)C(Cl)=C(Oc3cccc(OC)c3)C2=O)cc1	72.3*	.	75.4*	5.6	53.4*	1.6	56.8*	81.5*	4.5
CC(C)c1ccc(OCC(=O)NN2C(=O)c3ccccc3C2=O)c(Br)c1	16.1	1.1	2.5	1.7	40.6	-16.6	.	.	.
CC(C)Oc1ccc(CNC(=S)Nc2ccccc2)cc1Cl	36.6	-5.8	11.4	-3.3	35.3	-11.1	.	.	.
Cc1ccc[n+](CC(=O)Nc2cc(C(F)(F)F)ccc2N2CCOCC2)c1	19.1	3.7	4.3	10.3	0.3	.	.	.	.
COc1ccc(NC(=O)C2CCCN(S(C)(=O)=O)C2)cc1 (stereo not drawn)	-7.4	-6.8	-9.9	1.2	-0.7	10.2	.	.	.
O=C(Nc1nc2ccccc2n1CCN1CCCCC1)c1ccco1	-15.5	-4.6	-3.7	-1.6	1.6	2.0	.	.	.
CC1CCN(C2=NC(=O)/C(=C/c3ccccc3F)S2)CC1	45.9*	4.9	13.1	-0.8	52.4*	22.2	35.4*	.	53.1*
COc1ccc(S(=O)(=O)CC(=O)c2cc3cccc(C)c3oc2=O)cc1	53.0*	11.1	-4.2	3.8	65.3*	8.0	-17.9	.	56.8*
Cc1cccc(/C(N)=N/OC(=O)c2cccc3ccccc23)c1	63.7*	6.0	86.7*	-1.8	81.6*	.	54.5*	84.8*	47.2*
COc1ccc(OC)c(C(C[N+](=O)[O-])c2c(C)cc3ccccn23)c1 (stereo not drawn)	45.0*	-7.9	65.6*	3.0	85.2*	-7.0	61.2*	81.6*	91.3*
CC(C)c1ccc(NC(=O)C2CSC3(C)CCC(=O)N23)cc1 (stereo not drawn)	29.5	1.8	20.0	-2.3	31.9	-7.5	.	.	.
N#CC(C#N)=C1C=C2C=C(N3CCOCC3)CCC2CC1 (stereo not drawn)	.	-0.9	.	16.5	.	4.9	.	.	.
Cc1ccc(N=Cc2c(C)[nH]n(-c3nc4ccccc4[nH]3)c2=O)cc1	62.4*	66.0*	43.8*	0.4	65.3*	91.2*	59.5*	-11.4	67.7*
O=C(O)c1cnc(-c2ccccc2)nc1Sc1ccc(Cl)cc1Cl	53.5*	?	12.6	1.8	51.0*	.	14.7	.	-43.5
Cc1ccc(/C=C/C(=O)NC2CCCCCCC2)o1	54.6*	5.1	46.3*	-0.5	51.5*	-7.7	56.8*	38.3*	57.7*
COc1ccccc1N1CCN(Cc2cc(Br)c(O)c3ncccc23)CC1	53.6*	82.3*	-8.7	0.4	67.5*	-69.7	19.2	.	57.4*
Cc1ccc2cc(C=C(C#N)C#N)c(N3CCCCC3)nc2c1	55.4*	6.3	45.3*	0.0	74.9*	-11.4	44.9*	25.1	73.2*
CCC(C(=O)O/N=C(\N)c1cccc(C)c1)c1ccccc1 (stereo not drawn)	62.6*	1.7	53.9*	0.4	60.9*	19.2	53.4*	-30.3	55.3*
Cc1cc(C)c(S(=O)(=O)Cc2ccccc2)c(Cl)n1	16.4	-1.5	-0.1	-0.6	12.5	-10.9	.	.	.
O=C(N/N=C/c1cccc(Br)c1)c1ccc(Cn2cc(Br)cn2)o1	49.3*	8.2	68.2*	-2.6	76.4*	-6.1	60.1*	80.9*	83.0*
CCOc1ccc(N2C(=O)CC(N(C)Cc3ccccc3)C2=O)cc1 (stereo not drawn)	21.7	-1.6	19.8	0.2	28.5	-40.1	.	.	.
SMILES	tim10-1 inh	SKKanGAS inh	TIM10 inh	V-ATPase pHluor	tim23-1 inh	PfHsp90 yeast 2	tim10-1 confirm	TIM10 conf	tim23-1 confirm
Cc1ccc(/C=C2\Oc3cc(OC(=O)N4CCOCC4)ccc3C2=O)cc1	16.1	-0.7	15.3	0.8	13.8	14.2	.	.	.
O=C(NCC(=O)N(c1ccccc1)C(C(=O)NC1CCCCC1)c1ccncc1)c1ccco1 (stereo not drawn)	9.4	-5.7	-10.2	-2.9	2.8	-5.0	.	.	.
O=C(/C=C/c1ccc2c(c1)OCCCO2)c1ccccc1O	53.2*	11.7	60.3*	-0.5	50.5*	32.4	46.4*	-7.5	35.4
Cc1nc2ccccc2n1C(=O)c1ccc(Cl)cc1[N+](=O)[O-]	48.1*	0.8	23.4	1.0	50.4*	-26.2	32.8*	.	39.5*
CNc1nc(N)c([N+](=O)[O-])c(Nc2cccc(Cl)c2)n1	55.4*	-1.4	61.5*	2.1	59.3*	.	48.6*	66.0*	63.6*
CSCCC(NC(=O)c1ccc([N+](=O)[O-])cc1Cl)C(=O)OC(C)C(=O)NCc1ccco1 (stereo not drawn)	13.8	12.3	-1.0	-0.8	4.9	14.8	.	.	.
O=C(/C=C/c1ccccc1[N+](=O)[O-])c1ccccc1Br	62.6*	2.7	63.7*	2.3	79.9*	103.5*	72.8*	69.7*	78.8*
CCOc1cccc(NC(=O)/C(C#N)=C\c2cccnc2)c1	61.3*	-2.6	51.6*	-0.1	80.9*	0.5	40.2*	47.9*	79.3*
O=C(NC(=S)NC1C2CC3CC(C2)CC1C3)c1ccccc1 (stereo not drawn)	47.7*	?	40.8*	2.3	53.9*	-1.0	39.1*	21.9	66.8*
CNC(C)C#Cc1ccc2c(=O)c3cc(C)c(C)cc3oc2c1 (stereo not drawn)	41.5*	13.3	15.9	-3.3	51.3*	-12.1	37.6*	.	58.8*
Cc1ccc(S(=O)(=O)c2nc(/C=C/c3ccccc3)oc2N2CCC(C(N)=O)CC2)cc1	.	.	.	1.2	.	.	.	.	.
Cc1cccc(OCCN2C(=O)C(=O)c3cccc(C)c32)c1	12.7	-6.3	10.2	-3.9	31.0	5.6	.	.	.
N/C(=N\OC(=O)COc1ccc(Cl)cc1Cl)c1ccccn1	26.2	3.9	29.7	1.2	26.3	.	.	.	.
COc1cccc(CN(C)CCCn2cnc(C(=O)Nc3ccc(C)c(C)c3)n2)c1	.	.	.	1.2	.	6.4	.	.	.
Cc1sc2nc[nH]c(=O)c2c1-c1ccc(F)cc1	10.7	10.6	12.9	-1.7	8.7	8.2	.	.	.
